We go through eight compounds from PubChem BioAssay (Tox21).

A number with no mark means an inactive call. Results filed as inconclusive are left out. Calls of active or inactive are those of the source. Unless noted, calls follow the shape of the full dose curve.

Assay [1] in a line: Nuclear factor erythroid 2-related factor 2/antioxidant responsive element (Nrf2/ARE) small molecule agonists: qHTS cell viability counter screen in human keratinocytes (AID 1919968; active = well fitted curve in the direction sought with a large enough effect in the repeat runs; an effect the other way counts as inactive or inconclusive; also: nearly all actives have a fitted effect of over 55% in size; also: potency is read from the fitted curve at half-maximal effect). An outline of the steps:
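KeratinoSens HaCaT cells, 1,500/well, preincubated 5 h, then exposed to compounds in DMSO for 23 h at 37 C/5% CO2. Viability read as CellTiter-Fluor fluorescence after 1 h, in the same wells as the ARE-luciferase read.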

Assay [2] is described as follows: Nuclear factor erythroid 2-related factor 2/antioxidant responsive element (Nrf2/ARE) small molecule agonists: luciferase reporter gene qHTS assay in human keratinocytes (AID 1919969). Also: nearly all actives have a fitted effect of over 35% in size. Also: potency is read from the fitted curve at half-maximal effect. A general note: Reporter assays use an easily measured gene product as a stand-in for the process of interest.
Assay [3] concerns the target Gonadotropin-releasing hormone receptor (Homo sapiens) (UniProt P30968). Briefly: Human gonadotropin-releasing hormone receptor (GnRHR) small molecule agonists, calcium flux assay in GnRHR-HEK293 cells (AID 1920063). Also: nearly all actives have a fitted effect of over 35% in size. Also: potency is read from the fitted curve at half-maximal effect. In a few lines:
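HEK293 cells stably expressing human GnRHR were dye-loaded for 1 h at 37 C. Compound was added in agonist mode and fluorescence (Ex/Em 480/540) recorded kinetically for 3 min. Fifteen concentrations, triplicates.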
Background: Calcium assays in cells follow changes in intracellular calcium, usually with a dye or a luminescent sensor.

The target in assay [4] is KiSS-1 receptor (Homo sapiens) (UniProt Q969F8). Briefly: Human kisspeptin (KISS1R) small molecule agonists, calcium flux assay in KISS1R-HEK293 cells (AID 1920064; active = well fitted curve in the direction sought with a large enough effect in the repeat runs; an effect the other way counts as inactive or inconclusive). An outline of the steps:
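HEK293 cells stably expressing human KISS1R were loaded with calcium dye for 1 h at 37 C, then given compound; fluorescence (Ex/Em 480/540) was read kinetically for 3 min. Fifteen concentrations, triplicate.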

The nature of assay [5]: G protein-coupled receptor (GPCR) small molecule agonists, calcium flux assay: HEK293 wild type cell line counter screen (AID 1920065). In a few lines:
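Wild-type HEK293 cells plated 18 h, loaded with calcium dye 1 h at 37 C, then compounds added in agonist mode (ATP as positive control). Kinetic fluorescence Ex/Em 480/540 recorded 3 min at 1 sec intervals; 15 concentrations, triplicate.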

A short description of assay [6]: p53 small molecule agonists, cell-based qHTS assay with human liver microsomes (AID 1963577). An outline of the steps: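 p53RE-bla reporter cells were pre-incubated 5 h at 37 C, then treated with compounds plus human liver microsomes (0.5 mg/mL final) and NADPH (0.5 mg/mL final) for 16 h at 37 C. Beta-lactamase activity was read by LiveBLAzer fluorescence after 2 h at room temperature.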

Assay [7] in a line: p53 small molecule agonists, cell-based qHTS assay with rat liver microsomes (AID 1963578). An outline of the steps: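 p53RE-bla cells were exposed to compounds together with rat liver microsomes (0.5 mg/mL final) and NADPH (0.5 mg/mL final) for 16 h at 37 C, then read by LiveBLAzer beta-lactamase fluorescence after 2 h at room temperature.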
For orientation: Quantitative high-throughput screening tests each substance at several concentrations.

Assay [8] can be described thus: p53 small molecule agonists, cell-based qHTS assay with rat liver microsomes: qHTS cell viability counter screen (AID 1963580). Also: nearly all actives have a fitted effect of over 45% in size. An outline of the steps:
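Viability is assessed in parallel with the p53 reporter read: HCT-116 p53RE-bla cells receive compounds plus rat microsomes and NADPH (0.5 mg/mL final apiece), incubate 16 h at 37 C, and then CellTiter-Glo luminescence is recorded.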

A short description of assay [9]: p53 small molecule agonists, cell-based qHTS assay (AID 1963582; active = well fitted activation curve with a large enough effect in the signal ratio in the repeat runs, not every such curve was filed as active; the % refers to the signal ratio). In a few lines: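 p53RE-bla reporter cells, compounds added in DMSO after 5 h plating, incubated 16 h at 37 C. Beta-lactamase read via 2 h room-temperature LiveBLAzer B/G FRET substrate, fluorescence intensity.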
In assay [10] the target is 5-hydroxytryptamine receptor 2A (Homo sapiens) (UniProt P28223). The assay is described as follows: 5-hydroxytryptamine receptor 2A (HTR2A) small molecule antagonists, cell-based qHTS assay (AID 1963586). Also: nearly all actives have a fitted effect of over 45% in size. In a few lines: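 Antagonist-mode intracellular calcium assay: DOI (4 nM) added after 5 min compound pre-incubation at room temperature to dye-loaded HTR2A-CHO cells. Fluorescence followed for 3 min, sampled every second.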
Chain of 5-hydroxytryptamine receptor 2A (Homo sapiens) (P28223 whole entry, looked up): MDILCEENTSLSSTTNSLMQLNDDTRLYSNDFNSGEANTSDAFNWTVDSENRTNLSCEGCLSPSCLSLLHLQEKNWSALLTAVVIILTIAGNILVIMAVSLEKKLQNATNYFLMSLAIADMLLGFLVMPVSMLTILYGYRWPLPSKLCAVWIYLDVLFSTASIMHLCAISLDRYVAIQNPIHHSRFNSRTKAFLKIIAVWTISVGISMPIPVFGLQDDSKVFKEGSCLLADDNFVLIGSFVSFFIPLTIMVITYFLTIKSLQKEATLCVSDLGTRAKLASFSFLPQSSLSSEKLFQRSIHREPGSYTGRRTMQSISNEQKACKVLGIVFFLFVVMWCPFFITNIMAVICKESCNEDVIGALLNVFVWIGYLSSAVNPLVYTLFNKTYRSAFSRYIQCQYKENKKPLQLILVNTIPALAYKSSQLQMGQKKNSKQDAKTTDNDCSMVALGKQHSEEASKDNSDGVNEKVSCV

Assay [11] shares this target. The assay is described as follows: 5-hydroxytryptamine receptor 2A (HTR2A) small molecule agonists, cell-based qHTS assay (AID 1963587). Also: nearly all actives have a fitted effect of over 30% in size. Also: potency is read from the fitted curve at half-maximal effect. In a few lines:
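CHO cells stably expressing human HTR2A, plated 18 h, loaded with calcium dye 1 h at 37 C. Agonist mode: compounds added and intracellular calcium fluorescence recorded kinetically for 2 min at 1 sec intervals.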

Assay [12] has as its target Muscarinic acetylcholine receptor M1 (Homo sapiens) (UniProt P11229). Briefly: Cholinergic receptor muscarinic 1 (CHRM1) small molecule antagonists, cell-based qHTS assay (AID 1963588). Also: nearly all actives have a fitted effect of over 40% in size. An outline of the steps:
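CHRM1-CHO calcium-flux assay, antagonist mode. Cells were seeded 18 h, dye-loaded 1 h at 37 C and given compound for 5 min at RT, then acetylcholine was added at 50nM. FDSS fluorescence was read 3 min; 15 concentrations, three runs.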

Assay [13] has the same target. Briefly: Cholinergic receptor muscarinic 1 (CHRM1) small molecule agonists, cell-based qHTS assay (AID 1963589). Also: nearly all actives have a fitted effect of over 35% in size. An outline of the steps: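 CHO cells stably expressing human CHRM1 were loaded with calcium dye for 1 h at 37 C, then compound was added in agonist mode. Intracellular calcium fluorescence was followed kinetically at 1 s intervals. Fifteen concentrations were tested in three independent runs.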

Assay [14] in a line: cAMP Responsive Elements (CRE) small molecule agonists, cell-based qHTS assay (AID 1963590). In a few lines: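 CRE-bla HEK 293T cells, 2,000/well in DMEM with 10% dialyzed FBS and 25 mM HEPES, pre-incubated 18 h at 37 C, then exposed to compound 3 h at 37 C. Beta-lactamase reporter read with LiveBLAzer B/G FRET substrate after 2 h at room temperature.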
Assay [15] is described as follows: cAMP Responsive Elements (CRE) small molecule antagonists, cell-based qHTS assay (AID 1963591; active = well fitted inhibition curve with a large enough effect in the signal ratio in the repeat runs, not every such curve was filed as active; the % refers to the signal ratio; also: potency is read from the fitted curve at half-maximal effect). In a few lines: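 CRE-bla HEK293T cells plated 18 h, then given compound plus NKH477 at 0.25 uM final for 3 h at 37C. Beta-lactamase reporter read with LiveBLAzer B/G FRET substrate after 2 h at room temperature.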
Assay [16] addresses Beta-2 adrenergic receptor (Homo sapiens) (UniProt P07550). The assay is described as follows: Adrenergic beta2 receptor (ADRB2) small molecule antagonists, cell-based qHTS assay (AID 1963592). Also: nearly all actives have a fitted effect of over 50% in size. Also: potency is read from the fitted curve at half-maximal effect. In a few lines:
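Cells (CHO, stable ADRB2 overexpression) incubated 18-20hr at 37C; compounds added from DMSO; agonist mix (1nM isoproterenol, 100uM IBMX, 25uM Ro-20-1724) added; 0.5hr RT; d2-cAMP and anti-cAMP-cryptate added; 1hr RT; 665/615 nm read.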

Assay [17] addresses D(2) dopamine receptor (Homo sapiens) (UniProt P14416). Briefly: Dopamine D2 receptor (DRD2) small molecule agonists, cell-based qHTS assay (AID 1963594). Also: nearly all actives have a fitted effect of over 35% in size. In a few lines: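 HEK293 cells stably expressing human DRD2, pre-treated with PDE inhibitor Ro20-1724 (0.1 mM final) and compound 10 min at room temperature, then stimulated with NKH477 (200nM […]) for 30 min. cAMP read by HTRF (665/620 nm).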

Assay [18] shares this target. The assay is described as follows: Dopamine D2 receptor (DRD2) small molecule antagonists, cell-based qHTS assay (AID 1963595; active = well fitted inhibition curve with a large enough effect in the signal ratio in the repeat runs, with a control signal flat; the % refers to the signal ratio; also: potency is read from the fitted curve at half-maximal effect). An outline of the steps: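 HTRF cAMP read-out at 665 and 620 nm emission (340 nm excitation). Antagonist mode: compounds were tested against 12 nM quinpirole in DRD2-HEK293 cells, with 200 nM NKH477 raising cAMP and 0.1 mM Ro20-1724 blocking its breakdown.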

The target of assay [19] is Beta-2 adrenergic receptor (Homo sapiens) (UniProt P07550). Briefly: Adrenergic beta2 receptor (ADRB2) small molecule agonists, cell-based qHTS assay (AID 1963593). Also: potency is read from the fitted curve at half-maximal effect.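 As to activation: CHO cells stably overexpressing human ADRB2.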 An outline of the steps:
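CHO cells stably over-expressing ADRB2 were plated overnight at 37C, then dosed with compounds plus a stimulation mix containing 100uM IBMX and 25uM Ro-20-1724 for 0.5hr at room temperature. cAMP was measured by HTRF competition, 1hr.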

A short description of assay [20]: p53 small molecule agonists, cell-based qHTS assay: qHTS cell viability counter screen (AID 1963581). Also: nearly all actives have a fitted effect of over 45% in size. An outline of the steps: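 p53RE-bla HCT-116 cells, compounds added 5 h after plating and incubated 16 h at 37 C. Cytotoxicity measured in the same wells as intracellular ATP by CellTiter-Glo luminescence after 30 min at room temperature.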

Chain of Muscarinic acetylcholine receptor M1 (Homo sapiens) (P11229 whole entry, looked up): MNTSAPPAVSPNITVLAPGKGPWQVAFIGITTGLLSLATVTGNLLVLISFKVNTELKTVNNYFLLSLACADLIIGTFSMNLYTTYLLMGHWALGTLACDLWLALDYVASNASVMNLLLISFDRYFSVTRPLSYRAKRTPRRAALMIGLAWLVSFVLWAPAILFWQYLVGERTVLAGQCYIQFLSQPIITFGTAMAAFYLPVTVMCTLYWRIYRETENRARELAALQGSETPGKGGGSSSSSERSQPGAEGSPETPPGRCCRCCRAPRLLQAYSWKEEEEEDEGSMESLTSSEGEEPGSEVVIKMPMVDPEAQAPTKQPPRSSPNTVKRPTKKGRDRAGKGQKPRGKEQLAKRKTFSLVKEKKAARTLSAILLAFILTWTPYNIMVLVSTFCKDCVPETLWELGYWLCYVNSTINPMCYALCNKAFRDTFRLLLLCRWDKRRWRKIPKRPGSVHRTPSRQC
Chain of KiSS-1 receptor (Homo sapiens) (Q969F8 whole entry, looked up): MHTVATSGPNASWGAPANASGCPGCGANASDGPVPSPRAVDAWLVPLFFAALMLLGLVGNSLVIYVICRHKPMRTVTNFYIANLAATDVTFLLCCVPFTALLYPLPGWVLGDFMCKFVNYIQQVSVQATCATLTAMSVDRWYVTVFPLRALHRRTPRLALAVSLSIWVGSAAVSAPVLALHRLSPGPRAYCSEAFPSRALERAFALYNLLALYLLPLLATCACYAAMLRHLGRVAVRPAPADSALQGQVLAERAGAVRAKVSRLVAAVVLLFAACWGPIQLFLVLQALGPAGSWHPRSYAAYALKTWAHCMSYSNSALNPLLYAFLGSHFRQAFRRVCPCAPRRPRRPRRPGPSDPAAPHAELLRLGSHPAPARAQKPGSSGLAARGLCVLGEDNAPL
Chain of Gonadotropin-releasing hormone receptor (Homo sapiens) (P30968 whole entry, looked up): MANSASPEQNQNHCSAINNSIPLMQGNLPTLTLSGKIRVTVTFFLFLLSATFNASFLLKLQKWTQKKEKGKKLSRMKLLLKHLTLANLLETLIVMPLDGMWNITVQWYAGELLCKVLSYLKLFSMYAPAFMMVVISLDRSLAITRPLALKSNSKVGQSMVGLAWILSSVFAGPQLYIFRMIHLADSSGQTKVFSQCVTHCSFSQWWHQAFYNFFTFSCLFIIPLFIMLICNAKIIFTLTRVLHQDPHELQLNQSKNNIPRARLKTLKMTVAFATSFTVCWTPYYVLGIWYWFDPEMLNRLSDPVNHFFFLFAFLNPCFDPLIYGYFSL
Chain of D(2) dopamine receptor (Homo sapiens) (P14416 whole entry, looked up): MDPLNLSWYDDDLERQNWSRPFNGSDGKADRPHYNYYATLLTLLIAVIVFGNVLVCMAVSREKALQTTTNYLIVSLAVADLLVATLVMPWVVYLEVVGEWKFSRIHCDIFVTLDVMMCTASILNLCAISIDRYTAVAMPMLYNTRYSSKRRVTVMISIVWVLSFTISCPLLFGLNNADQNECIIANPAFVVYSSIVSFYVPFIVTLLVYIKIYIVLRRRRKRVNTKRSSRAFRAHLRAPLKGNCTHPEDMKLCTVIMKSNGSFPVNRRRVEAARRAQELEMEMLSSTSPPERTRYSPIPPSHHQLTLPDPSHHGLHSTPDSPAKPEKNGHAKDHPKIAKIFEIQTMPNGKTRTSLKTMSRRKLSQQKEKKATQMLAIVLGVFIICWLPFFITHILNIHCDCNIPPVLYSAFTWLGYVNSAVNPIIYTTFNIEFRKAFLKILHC
Chain of Beta-2 adrenergic receptor (Homo sapiens) (P07550 whole entry, looked up): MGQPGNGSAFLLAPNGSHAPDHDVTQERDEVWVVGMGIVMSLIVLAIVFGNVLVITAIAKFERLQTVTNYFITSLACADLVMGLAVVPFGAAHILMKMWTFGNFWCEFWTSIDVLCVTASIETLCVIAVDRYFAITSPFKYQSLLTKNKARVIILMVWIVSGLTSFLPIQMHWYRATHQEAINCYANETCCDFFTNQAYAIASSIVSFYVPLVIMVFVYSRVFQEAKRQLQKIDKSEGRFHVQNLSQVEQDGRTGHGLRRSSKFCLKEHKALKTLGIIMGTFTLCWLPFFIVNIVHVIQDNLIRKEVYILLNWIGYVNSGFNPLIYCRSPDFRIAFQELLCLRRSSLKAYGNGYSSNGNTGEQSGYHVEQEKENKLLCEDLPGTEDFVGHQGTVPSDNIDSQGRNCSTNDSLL

As for `COc1ccc2nc(NC(=O)Nc3ccccc3)sc2c1`, the Potency result in assay [1], in assay [3], in [6], in assay [7], in assay [8] and in assay [9] was “inactive” in each case. Further, the Potency result in assay [10], in assay [11], in assay [12], in assay [13], in assay [14] and in assay [15] was “inactive” in each case. In addition, the Potency entry in assay [17] and in [18] was “inactive” each time. For the same compound, the Potency was 0.596 µM (active) in [2] and 11.9 µM (active) in [16]. The result in assay [4] and in assay [5] was inactive.
`CC(C)(C)NSc1nc2ccccc2s1`: the Potency result in [1], in [3], in assay [6], in [7], in [8] and in [9] was “inactive” throughout. In addition, the Potency result in [10], in assay [11], in assay [12], in [13], in [14] and in assay [15] was “inactive” each time. For the same compound, the Potency entry in assay [16], in [17] and in assay [18] was “inactive” each time. The Potency in [2] was 24.8 µM (active). The result in assay [4] and in assay [5] was inactive.
On to `CC[C@H](NC(C)C)[C@H](O)c1ccc(O)c2[nH]c(=O)ccc12`, for which the Potency entry in assay [1], in assay [2], in assay [6], in assay [7], in [8] and in [9] was “inactive” throughout. Besides, the Potency result in assay [10], in assay [11], in [12], in assay [13] and in assay [17] was “inactive” each time. The Potency was 0.012 µM (active) in assay [3], 0.0017 µM (active) in assay [19] and 0.0944 µM (active) in assay [18]. Further, the outcome in assay [4] and in assay [5] was inactive.
As to `Oc1cc(O)c(Cl)cc1Cl`, the Potency result in assay [1], in [3], in [6], in assay [8], in assay [20] and in assay [9] was “inactive” each time. The Potency entry in assay [10], in [11], in [12], in [13], in assay [14] and in assay [15] was “inactive” throughout. Moreover, the Potency entry in [16], in assay [17] and in [18] was “inactive” throughout. For the same compound, the Potency in [2] was 55.8 µM (active). The result in [4] and in assay [5] was inactive.
With `CCOc1ccc([N+](=O)[O-])cc1`, the Potency in [1] is 62 µM (active); in [15] it was 55.3 µM (active). The Potency entry in assay [2], in assay [3], in assay [6], in [7], in [10] and in assay [12] was “inactive” in each case. Moreover, the Potency result in assay [14], in [16] and in assay [17] was “inactive” in each case. The result in assay [4] and in assay [5] was inactive.
As for `C=CC1CO1` (centres undefined), the Potency result in [1], in assay [2], in assay [3], in assay [6], in assay [8] and in assay [20] was “inactive” in each case. Further, the Potency entry in assay [9], in [10], in assay [11], in [12], in assay [13] and in assay [14] was “inactive” throughout. Besides, the Potency entry in assay [15], in assay [16] and in assay [18] was “inactive” each time. Also, the result in assay [4] and in assay [5] was inactive.
Take `CN(C)CCOC1=Cc2ccccc2Sc2ccc(Cl)cc21`: the Potency entry in [1], in assay [2], in assay [3], in assay [6], in [7] and in assay [11] was “inactive” each time. Moreover, the Potency entry in assay [12], in assay [13], in assay [15], in assay [16], in assay [19] and in assay [17] was “inactive” each time. Moreover, the result in assay [4] and in assay [5] was inactive.
On to `CCCC(=O)c1cc(O)c(O)cc1O`, for which the values for the Potency in assay [1], in assay [2] and in [11] were 9.69 µM (active), 4.86 µM (active) and 0.436 µM (active), respectively. The Potency result in assay [3], in assay [6], in assay [7], in [8] and in [12] was “inactive” each time. For the same compound, the outcome in assay [4] and in assay [5] was inactive.
